Laboratory results taken from PubChem BioAssay.
Inconclusive results are not listed. Calls of active or inactive are those of the source.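 Rule for the calls, unless noted: active = viability at or below 10% of carrier control in both of two separate runs; inconclusive = viability at or below 10% in only one of the two runs; inactive = the rest.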

Tests used:
[1] = reducers of endogenous Her2 protein level, primary screen, SKBR3 breast tumor cells, AlphaScreen, ATP viability (AID 461;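 active = Her2 level under about 52% in both replicate screens, with viability over 70% of control, limit read from the data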;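 for Her2 level: lower value means less Her2 protein in the cells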;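 for viability: percent of carrier control wells set as 100% viability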); details: 18-24 h, measured here: SKBR3 viability, ATP luminescence, at 10 µM
[2] = target: Receptor tyrosine-protein kinase erbB-2 (Homo sapiens) (UniProt P04626); test: as above; details: 18-24 h, at 10 µM, stronger effect = lower value
[3] = SK-BR-3 cell growth inhibitors, pilot screen, 24 h, human (AID 572); details: SK-BR-3 viability, CellTiter-Glo luminescence, at 10 µM, stronger effect = lower value;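 note: compound exposure lasted between 18 and 24 h rather than exactly 24 h; 100% = carrier-treated control wells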
[4] = HUVEC growth inhibition – cell-based, human, primary screen (AID 575;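 active = viability at or below 30% in both replicate assays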;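 note: 100% = median of untreated cell wells with 0.1% DMSO on each plate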); details: HUVEC proliferation, CellTiter-Glo luminescence, 72 h; at 10 µM; stronger effect = lower value
[5] = growth inhibitors of H69AR lung tumor, primary screen, human, duplicate replicates (AID 580;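 active = viability at or under a set limit in both replicates, limit being median viability minus 3 SD, cut at about 48% in these data, passing the limit was not always enough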;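 note: 100% = mean luminescence of untreated wells and 0% = no signal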); details: H69AR lung tumor cells viability, ATP luminescence, 72 h; at 10 µM; stronger effect = lower value
[6] = reversal of MRP1-mediated doxorubicin resistance, pilot screen, H69AR cells, doxorubicin co-treatment (AID 601;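 active = viability loss from added drug above about 55%, and viability with drug at most 40%, in both replicates, limit read from the data, passing the limit was not always enough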); details: CellTiter-Glo, 72 h, at 10 µM; for differential viability (reversal): stronger effect = higher value
[7] = 384-well plate pilot, post-Golgi transport modulator project, inhibition of yeast transport mutant growth (AID 636; in the data active = inhibition above about 31%); details: absorbance 615 nm, about 18 h, stronger effect = higher value
[8] = growth suppression of yeast trafficking mutant, preliminary HTS, modulators of trafficking downstream of Golgi apparatus project, 1536-format plate, OD 615 nm (AID 637; in the data active = inhibition above about 30%); details: yeast transport mutant growth, absorbance 615 nm, 18 h; stronger effect = higher value
[9] = OD615 S. cerevisiae growth inhibition, permissive medium, pilot counter-assay, permissive growth control for S. cerevisiae lifespan shortening project (AID 705;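 active = growth inhibition above 25% in both replicates, a cutoff set 3 SD above the mean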); details: OD615, 24 h, at 10 µM, stronger effect = higher value
[10] = Restrictive medium S. cerevisiae growth inhibition, OD615, pilot screen of yeast lifespan reduction project, restrictive growth control (AID 706;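 active = growth inhibition above a set limit, 3 SD over mean compound inhibition, in both replicates, cut at about 43% in these data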;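 note: modified DeaD lifespan yeast strain shifted to restrictive glucose medium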); details: OD615, 48 h, at 10 µM, stronger effect = higher value
[11] = viability gain of MRP-1-high H69AR cells under doxorubicin, pilot screen, MRP-1 activator project, CellTiter-Glo, duplicate (AID 807;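 active = viability increase at or above a cutoff of the median across tested compounds plus 3 SD, cut at about 8.5% in these data, passing the limit was not always enough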;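 note: compound pretreatment 18-22 h then 72 h combined with doxorubicin; 0% = doxorubicin alone and 100% = vehicle without doxorubicin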); details: H69AR viability with doxorubicin, CellTiter-Glo luminescence; at 10 µM; stronger effect = higher value
[12] = growth suppression of beta-catenin knockout HCT116, pilot screen, human colon tumor cells (AID 823;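 active = cell viability at or below a set limit in both duplicate runs, the limit being the all-compound median minus 4 SD, cut at about 23% in these data, passing the limit was not always enough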;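 note: 0% = wells killed by 20 µM Hyamine and 100% = untreated DMSO cell wells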); details: CellTiter-Glo, 60 h, at 10 µM, stronger effect = lower value
[13] = growth suppression of PTEN-deleted HCT116, pilot screen, cell-based, HCT116 clonal line, CellTiter-Glo (AID 824;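 active = viability at or below 27.92% in each of two runs, the all-compound median minus 4 SD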;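 note: 0% = 20 µM Hyamine control and 100% = vehicle cell control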); details: 60 h, at 10 µM, stronger effect = lower value
[14] = inhibitors of the yeast RAM network, pilot screen, dse1pr::URA3 reporter, 5-FOA selection (AID 869;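 active = inhibition over a set limit, the all-compound mean plus 3 SD, in both replicate runs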;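 note: 0% = DMSO wells with no growth and 100% = 10 µM 1-NA-PP1 with full growth; RAM network block rescues cells from 5-FOA so hits raise OD615 growth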); details: S. cerevisiae dse1pr::URA3 5-FOA growth, OD615, 2 d; at 10 µM; stronger effect = higher value; strain carries analog-sensitive mutant Cbk1 kinase
[15] = H69AR cells + 2 uM doxorubicin, measured here: viability with 2 uM doxorubicin, stronger effect = lower value
[16] = H69AR cells, compound alone cytotoxicity

Receptor tyrosine-protein kinase erbB-2 (Homo sapiens), sequence (P04626 whole entry, looked up): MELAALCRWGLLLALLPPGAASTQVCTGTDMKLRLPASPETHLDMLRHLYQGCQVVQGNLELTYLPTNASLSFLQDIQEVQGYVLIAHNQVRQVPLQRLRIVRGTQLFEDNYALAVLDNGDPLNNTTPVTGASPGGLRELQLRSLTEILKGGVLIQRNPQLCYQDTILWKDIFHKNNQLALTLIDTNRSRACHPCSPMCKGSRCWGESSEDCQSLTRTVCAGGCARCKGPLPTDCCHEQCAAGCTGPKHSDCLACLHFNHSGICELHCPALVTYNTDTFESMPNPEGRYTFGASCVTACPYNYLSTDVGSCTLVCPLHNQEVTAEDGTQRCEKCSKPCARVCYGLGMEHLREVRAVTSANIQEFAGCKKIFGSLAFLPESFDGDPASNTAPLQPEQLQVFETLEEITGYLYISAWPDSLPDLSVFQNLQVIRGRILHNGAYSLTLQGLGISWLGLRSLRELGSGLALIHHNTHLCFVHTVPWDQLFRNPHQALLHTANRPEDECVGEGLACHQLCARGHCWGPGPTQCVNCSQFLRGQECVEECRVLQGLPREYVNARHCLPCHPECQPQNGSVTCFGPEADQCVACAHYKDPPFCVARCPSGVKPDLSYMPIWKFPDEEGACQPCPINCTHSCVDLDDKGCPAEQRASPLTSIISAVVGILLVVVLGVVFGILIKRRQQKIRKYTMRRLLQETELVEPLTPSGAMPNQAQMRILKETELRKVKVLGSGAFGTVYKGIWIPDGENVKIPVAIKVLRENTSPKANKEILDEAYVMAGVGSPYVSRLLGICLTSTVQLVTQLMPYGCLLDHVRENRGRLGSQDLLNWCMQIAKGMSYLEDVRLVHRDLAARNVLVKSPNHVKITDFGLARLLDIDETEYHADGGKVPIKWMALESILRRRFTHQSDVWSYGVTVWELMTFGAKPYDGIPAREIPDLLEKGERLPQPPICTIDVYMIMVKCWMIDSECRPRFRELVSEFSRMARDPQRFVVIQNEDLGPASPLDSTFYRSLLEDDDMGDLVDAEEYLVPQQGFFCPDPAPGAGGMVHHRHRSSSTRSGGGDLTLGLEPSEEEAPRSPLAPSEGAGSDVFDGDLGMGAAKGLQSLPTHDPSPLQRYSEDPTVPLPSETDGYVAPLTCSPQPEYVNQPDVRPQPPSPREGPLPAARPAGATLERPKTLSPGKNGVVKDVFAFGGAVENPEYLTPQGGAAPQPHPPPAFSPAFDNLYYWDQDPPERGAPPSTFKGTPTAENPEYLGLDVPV

CSc1nc2ccc(Nc3nc(N4CCOCC4)nc(N4CCOCC4)n3)cc2s1
active: viability [4] 18.5%
62.5%: viability [1]
inactive: Her2 level [2] 106% | viability [3] 62.5% | viability [5] 56.8% | differential viability (reversal) ([6]; H69AR cells + 2 uM doxorubicin) -3.63% | inhibition [7] 3.08% | inhibition [8] -0.5% | growth inhibition [9] -4.93% | growth inhibition [10] -5.7% | viability increase [11] -5.72% | viability [12] 68% | viability [13] 66.5% | inhibition [14] 1.97%
56.8%: viability [6, 16]
60.5%: viability [6, 15]

CCOC(=O)C1CCCN(c2c(Nc3ccc(C)c(C)c3)c(=O)c2=O)C1 (centres undefined)
inactive: Her2 level [2] 99% | viability [3] 84% | viability [4] 91.7% | viability [5] 87.6% | inhibition [7] 0% | inhibition [8] -4.43%
84%: viability [1]

CC(C)(C)c1cc(NC(=O)c2cc(F)c(F)c(F)c2F)no1
102%: viability [1]
70.8%: viability [6, 15]
50.2%: viability [6, 16]
inactive: Her2 level [2] 92% | viability [3] 102% | viability [4] 63.6% | differential viability (reversal) ([6]; H69AR cells + 2 uM doxorubicin) -20.6% | inhibition [7] 2.08% | inhibition [8] -3.83%

O=C(COc1ccccc1)N1CCN(c2ncnc3c2cnn3-c2ccccc2)CC1
97%: viability [1]
inactive: Her2 level [2] 77% | viability [3] 97% | viability [4] 58.6% | viability [5] 74.8% | inhibition [7] -8.77% | inhibition [8] -3.65%

CN1CCc2c(sc3c2c(=O)n(-c2ccccc2)c2nnc(SCc4ccc(F)cc4)n32)C1
inactive: Her2 level [2] 94.5% | viability [3] 82% | viability [4] 109% | viability [5] 102% | inhibition [7] -1.95% | inhibition [8] 0.79%
82%: viability [1]

C=CCSc1nnc2n(-c3ccccc3OC)c(=O)c3c4c(sc3n12)CCC4
83.5%: viability [1]
inactive: Her2 level [2] 100% | viability [3] 83.5% | viability [4] 79.9% | viability [5] 89.1% | inhibition [7] -0.67% | inhibition [8] -0.95%

Cc1[nH]c2ccccc2c1Cc1nnc(SCC(=O)NCc2ccco2)o1
85.7%: viability [6, 15]
93.7%: viability [6, 16]
inactive: Her2 level [2] 93% | viability [3] 93% | viability [4] 97.5% | viability [5] 93.7% | differential viability (reversal) ([6]; H69AR cells + 2 uM doxorubicin) 8% | inhibition [7] 1.6% | inhibition [8] -2.17% | growth inhibition [9] -12.4% | growth inhibition [10] 12.7% | viability increase [11] -3.96% | viability [12] 103% | viability [13] 95.5% | inhibition [14] 2.85%
93%: viability [1]

Cn1c(=O)n(Cc2ccccc2)c(=O)c2c1nc(NCC1CCCO1)n2Cc1ccccc1 (centres undefined)
81.5%: viability [1]
inactive: Her2 level [2] 103% | viability [3] 81.5% | viability [4] 74.4% | viability [5] 73.3% | inhibition [7] 0.79% | inhibition [8] -0.18%

COc1ccc(/C=N/n2cnnc2SCc2ccc(OC)cc2)cc1
89.9%: viability [6, 16]
96.7%: viability [6, 15]
83.5%: viability [1]
inactive: Her2 level [2] 90.5% | viability [3] 83.5% | viability [4] 87.6% | viability [5] 89.9% | differential viability (reversal) ([6]; H69AR cells + 2 uM doxorubicin) -6.8% | inhibition [7] 0% | inhibition [8] 4% | growth inhibition [9] 4.08% | growth inhibition [10] 30.7% | viability increase [11] 3.56% | viability [12] 90.6% | viability [13] 93.9% | inhibition [14] 2.4%

CCOc1ccccc1N1C(=O)c2ccc(C(=O)Nc3cccnc3)cc2C1=O
inactive: Her2 level [2] 94% | viability [3] 94.5% | viability [4] 88.2% | viability [5] 102% | differential viability (reversal) ([6]; H69AR cells + 2 uM doxorubicin) 2.08% | inhibition [7] -1.6% | inhibition [8] -2.13% | growth inhibition [9] -15.8% | growth inhibition [10] -21.7% | viability increase [11] 0.54% | viability [12] 107% | viability [13] 98.7% | inhibition [14] 3.15%
100%: viability [6, 15]
102%: viability [6, 16]
94.5%: viability [1]

Cc1ccc(-n2ncc3c(N4CCN(c5ccccc5)CC4)ncnc32)c(C)c1
93%: viability [1]
inactive: Her2 level [2] 79% | viability [3] 93% | viability [4] 57.9% | viability [5] 80.3% | inhibition [7] -2.93% | inhibition [8] 1.94%

CCOC(=O)c1sc(NC(=O)CSc2nnc(-c3ccco3)n2CC)c(C(=O)OCC)c1C
101%: viability [1]
inactive: Her2 level [2] 71% | viability [3] 101% | viability [4] 77.5% | viability [5] 74.2% | inhibition [7] -0.66% | inhibition [8] -0.32%

CC(NC(=O)c1cn(C)c2ccc(S(=O)(=O)N3CCCC3)cc2c1=O)c1ccc2c(c1)OCCO2 (centres undefined)
89%: viability [1]
77.8%: viability [6, 16]
44%: viability [6, 15]
inactive: Her2 level [2] 78.5% | viability [3] 89% | viability [4] 85.6% | viability [5] 77.8% | differential viability (reversal) ([6]; H69AR cells + 2 uM doxorubicin) 33.8% | inhibition [7] -6.22% | inhibition [8] 4.75% | growth inhibition [9] -9.02% | growth inhibition [10] -24.8% | viability increase [11] -4.7% | viability [12] 75.5% | viability [13] 76% | inhibition [14] 2.6%

O=C(C1CCN(c2nnc(-n3cccc3)s2)CC1)N1CCN(Cc2ccc3c(c2)OCO3)CC1
85.6%: viability [6, 15]
78.5%: viability [1]
inactive: Her2 level [2] 80.5% | viability [3] 78.5% | viability [4] 105% | viability [5] 82% | differential viability (reversal) ([6]; H69AR cells + 2 uM doxorubicin) -3.6% | inhibition [7] 3.59% | inhibition [8] 1.67% | growth inhibition [9] 10.4% | growth inhibition [10] 10.1% | viability increase [11] -0.09% | viability [12] 59.1% | viability [13] 64.8% | inhibition [14] 2.78%
82%: viability [6, 16]
